Laboratory results: PubChem BioAssay AID1259400 (National Center for Advancing Translational Sciences (NCATS), 2018)
Values joined by “and” are separate entries in the source; they are usually repeats but may differ in a detail not shown here. Equal entries are not always repeated. The whole screen tested about 350,000 compounds, of which about 2,100 (0.6%) were called active. Roughly 1% stayed inconclusive and do not appear here.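 Rule for the calls: active = activity change of -60% or lower, but not beyond a set lower limit; inconclusive = change between -60% and -40%, or beyond the set limit; inactive = change above -40%.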 The entries come from a sample that favours actives as a whole.

target: Relaxin receptor 1 (Homo sapiens) (UniProt Q9HBX9); test: qHTS Assay for Antagonists of the Relaxin Receptor RXFP1; details: HEK293-RXFP1, relaxin-stimulated cAMP HTRF, 30 min; at 57.5 µM; stronger effect = lower value
% is set by controls: 0 for no effect and ±100 for the full control effect.

Sequence of Relaxin receptor 1 (Homo sapiens) (Q9HBX9 whole entry, looked up): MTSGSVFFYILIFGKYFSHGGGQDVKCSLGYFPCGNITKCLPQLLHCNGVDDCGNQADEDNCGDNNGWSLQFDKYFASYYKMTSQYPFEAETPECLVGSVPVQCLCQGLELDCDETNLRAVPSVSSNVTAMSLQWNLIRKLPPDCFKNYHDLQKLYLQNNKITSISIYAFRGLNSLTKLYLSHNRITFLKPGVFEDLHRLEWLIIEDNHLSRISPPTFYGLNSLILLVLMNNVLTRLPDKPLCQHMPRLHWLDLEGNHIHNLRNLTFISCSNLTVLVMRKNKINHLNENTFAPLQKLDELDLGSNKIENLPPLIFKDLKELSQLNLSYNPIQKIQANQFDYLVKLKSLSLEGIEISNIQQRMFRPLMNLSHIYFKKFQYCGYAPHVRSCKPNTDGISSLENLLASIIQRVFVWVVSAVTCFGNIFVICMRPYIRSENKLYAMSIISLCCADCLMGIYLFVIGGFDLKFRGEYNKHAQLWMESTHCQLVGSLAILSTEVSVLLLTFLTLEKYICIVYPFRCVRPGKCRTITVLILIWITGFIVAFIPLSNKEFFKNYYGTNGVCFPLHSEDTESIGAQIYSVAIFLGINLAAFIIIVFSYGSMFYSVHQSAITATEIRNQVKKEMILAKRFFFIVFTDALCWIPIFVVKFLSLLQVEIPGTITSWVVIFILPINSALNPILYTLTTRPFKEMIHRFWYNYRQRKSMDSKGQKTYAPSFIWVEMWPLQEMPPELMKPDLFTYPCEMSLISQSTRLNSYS

Activity change, negative = inhibition, inactive:
O=C(OCC(O)CO)c1ccccc1Nc1ccnc2c(C(F)(F)F)cccc12 (stereo unspecified) -23.3%
Cc1cccc(-n2ncc(C(=O)N3CCC(C)CC3)c2C2CCN(C(=O)OC(C)(C)C)CC2)c1 1.6%
CCOC(=O)c1[nH]c(C)c(CCC(=O)N2CCN(c3ccccc3)CC2)c1C -8.52%
Cc1ccc(-n2ncc3c(NCCCn4ccnc4)ncnc32)cc1Cl -9.38%
CC(=O)N/N=C(\C)c1ccc(Br)cc1Br 3.93%
CCc1ccc(S(=O)(=O)c2nnn3c2nc(N2CCN(CC)CC2)c2sccc23)cc1 -12.6%
Cc1ccc(Cl)cc1NC(=O)C(C)n1nnc2sc(-c3ccccc3)cc2c1=O (stereo unspecified) -12.2%
COc1ccc(Cn2ccnc2SCC(=O)Nc2ccc3c(c2)OCO3)cc1 -2.29%
CCOC(=O)c1c(C)oc2nc(C)nc(N3CCN(c4ccc(OC)cc4)CC3)c12 -3.52%
Cc1ccc(CNC(=O)CCC(=O)N2Cc3ccccc3Oc3ncccc32)cc1 0.223%
FC(F)(F)c1cccc(N/N=C/c2ccccc2)c1 6.38%
COC(=O)/C=C(/C)N 5.99%
Clc1ccc(CSc2nncn3c2cc2occc23)cc1 -27.8%
CCOC(=O)c1c(NC(=O)CSc2nnc(Cc3csc(N)n3)n2C)sc(C)c1C -1.84%
Cc1ccccc1NC(=O)CSC(=O)c1ccccc1 -0.348%
O=C(NCC(c1ccc(Cl)cc1)N1CCOCC1)c1ccccc1F (stereo unspecified) -0.553%
O=C(CSc1ccc([N+](=O)[O-])cn1)Nc1ccc(N2CCOCC2)c(Cl)c1 -1.58%
N#CCSc1nc2c(c(=O)n1Cc1ccccc1)C1(CCCC1)Cc1ccccc1-2 -9.93%
O=C(N/N=C\C1CC=CCC1)c1ccc(Br)o1 (stereo unspecified) 0.253%
O=C(CSc1nccn1-c1ccc(F)cc1)Nc1cccc2ccccc12 1.1%
O=C(O)c1c(CNCc2cccc(F)c2)c2ccccc2n1Cc1ccccc1 -7.86%
CC(C)c1ccc(NC(=O)Cn2nnc(C(=O)NCCc3ccccc3)c2N)cc1 7.65%
COc1ccccc1N1CCN(CCCNC(=O)c2cnn(-c3ccccc3Cl)c2C2CCN(C(=O)OC(C)(C)C)CC2)CC1 -27.8%
CN1CCN(CCCNC(=O)c2ccc(/C=C3\Oc4ccccc4N(Cc4ccc(Cl)cc4)C3=O)cc2)CC1 6.65%
CCOC(=O)C1Cn2c(nc3c(c2=O)C(C)(CC)Cc2ccccc2-3)S1 (stereo unspecified) -6.89%
CCC1=Nc2cc(C(=O)NCCCN3CCOCC3)ccc2Sc2ccc(Br)cc21 -16.7%
O=C(COC(=O)c1ccccn1)NNC(=O)c1ccc(Br)cc1 -5.4%
COc1ccc(NC(=O)N2CCCC(c3nc(-c4ccc(F)cc4)no3)C2)cc1 (stereo unspecified) 2.56%
O=C(Nc1cccc(Cl)c1)c1csnn1 -3.98%
COc1cccc(Cn2c(SCc3ccc(C(=O)N4CCC(C)CC4)cc3)nc3ccncc32)c1 0.54%
Fc1ccc(Nc2nc(SCc3ccccc3Cl)nc3ccccc23)cc1 -23.1%
CCOc1ccc(-c2cc3c(=O)n(CC(=O)NCc4ccc(OC)cc4)ccn3n2)cc1 4.95%
COc1ccc(Cn2ccn(Cc3cccc(OC)c3)c(=O)c2=O)cc1 1.35%
COc1ccc(CCC(=O)NCCc2csc(-c3ccc(Cl)cc3)n2)cc1 -21.7%
CCCCOc1ccc(Cn2c(=O)oc3ccc(C)cc32)cc1OC -39.4%
O=C(CCC(=O)N1CC2CCCN2c2ccccc21)NCc1ccccc1Cl (stereo unspecified) -15%
CCN(C(=O)CN1C(=O)/C(=C/c2ccc(F)cc2)SC1=S)C1CCS(=O)(=O)C1 (stereo unspecified) 5.31%
CCc1nc2ccc(C(=O)N3CCN(c4cccc(Cl)c4)CC3)cc2nc1CC -23.6% and -19.3%
Cn1cnnc1SCC(=O)Nc1ccc(N2CCOCC2)cc1 -11.8%
C=C(C)COc1ccc(-c2ncncc2-c2ccc(OC)cc2)c(O)c1 -10.6%
Cc1ccc(NC(=O)c2ccco2)cc1 -9.99%
COCc1c(C(=O)N/N=C\c2cccnc2)nnn1-c1nonc1N -21.1%
Cn1c(SCC(=O)N2CCCc3ccccc32)ncc(C(=O)Nc2ccc(F)cc2)c1=O -2.51%
CCOC(=O)c1ccc(NC(=O)c2nc(SCc3ccc(F)cc3)ncc2Cl)cc1 3.57%

Activity change, negative = inhibition, active:
CCC1(CC)Cc2ccccc2-c2nc(CCl)[nH]c(=O)c21 -80.4%
Cn1cccc1/C=C1\SC(=O)N(CC(=O)Nc2ccc(F)cc2)C1=O -75.7%
COC(=O)/C=C\C(=O)Nc1cccc([N+](=O)[O-])c1 -90.5%
Cc1ccc(N=C2NC(=O)/C(=C/C=C/c3ccco3)S2)cc1C -82.4%
COc1cccc(-c2noc(C3CCCN(C(=O)c4ccc(F)cc4)C3)n2)c1 (stereo unspecified) -66.4%
CCOC(=O)c1c(NC(C)=O)c2c3c(sc2n1Cc1c(C)cc(C)cc1C)CCCC3 -73.1%
COc1ccc(C(=O)NC2CCCc3c2cnn3-c2cccc(C)c2C)c(OC)n1 (stereo unspecified) -116%
O=C(Nc1nc(-c2ccco2)c(-c2ccco2)s1)c1ccco1 -61.6%
Cc1cc(NC(=O)CSc2ncc(C(F)(F)F)cc2Cl)no1 -64.7%
CC(C)N=C1CCCC1C(=S)SSC(=S)C1CCCC1=NC(C)C (stereo unspecified) -72.7%
O=C(Cn1cc(-c2nnnn2-c2ccc(Cl)cc2)c(=O)c2ccccc21)c1ccccc1 -98.5%
NNc1nc2c(Cl)cccc2s1 -80.1%
